# The supplement of paper PMC10849652
# The full data set covers some 8,800 targets. This sample favours those with a hit. About 0.5% of all pairs of compound and target were hits. Values without a mark were called inactive.
# Columns and labels:
# Assay in all cases: log2 fold change, soluble protein after heating vs DMSO (PISA); higher = thermal stabilisation; K562 lysate, 10 uM; active = over 0.2 and 3.5 SD of the protein, either way, in both replicates (recomputed)
# erlotinib = compound: C#Cc1cccc(Nc2ncnc3cc(OCCOC)c(OCCOC)cc23)c1 [erlotinib]
# Procedure, shortened: (§1)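 The values are log-two fold changes in thermal stability compared with solvent controls and come from duplicates. They were obtained by TMTpro 16plex LC-MS/MS, with channel sums equalised, on the supernatant after 21,000xg for 90 min. That supernatant came from crude K562 extract at 1 mg/mL protein treated with 10 μM compound for 30 min, heated for 3 min across 48°C-58°C, pooled and brought to 0.5% NP-40 at 4°C.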
# [1] = compound: C/C(=N\NC(=O)C1=CC(=CC=C1)S(=O)(=O)N2CCOCC2)/C3=C(C=CC(=C3)Cl)O
# Procedure, shortened: as §1
# [2] = compound: C1=CC(=CC=C1C2=NC3=C(N2)C=C(C=C3)C(=O)N)OC4=CC=C(C=C4)Cl
# Procedure, shortened: as §1
# [3] = compound: C1=CC2=C(C=CC(=C2)/C=C\3/C(=O)NC(=NCC4=CC=CS4)S3)N=C1
# Procedure, shortened: as §1
# [4] = compound: C1=CC2=NC=CN=C2C=C1/C=C/3\C(=O)NC(=O)S3
# Procedure, shortened: as §1
# [5] = compound: C1=CC=C(C=C1)C2=NC(=C(N2)C3=CC=NC=C3)C4=CC(=C(C=C4)Cl)O
# Procedure, shortened: as §1
# [6] = compound: C1=CC=C2C(=C1)C3=NNC4=CC=CC(=C43)C2=O
# Procedure, shortened: as §1
# [7] = compound: C1CCN(C1)C(=O)NC2=CC=CC(=C2)NC3=NC=C(C(=N3)NCCC4=CN=CN4)Br
# Procedure, shortened: as §1
# [8] = compound: C1CN(CCC1(CC2=CC=C(C=C2)Cl)N)C3=NC=NC4=C3C=CN4
# Procedure, shortened: as §1
# IRAK-1-4 Inhibitor I = compound: C1COCCN1CCN2C3=CC=CC=C3N=C2NC(=O)C4=CC(=CC=C4)[N+](=O)[O-] [IRAK-1-4 Inhibitor I]
# Procedure, shortened: as §1
# ibrutinib = compound: C=CC(=O)N1CCC[C@@H](n2nc(-c3ccc(Oc4ccccc4)cc3)c3c(N)ncnc32)C1 [ibrutinib]
# Procedure, shortened: as §1
# [9] = compound: CC(=O)c1cnc2ccc(-c3cc(Cl)c(O)c(Cl)c3)nc2c1N[C@H]1CC[C@H](CN(C)C)CC1
# Procedure, shortened: as §1
# ralimetinib = compound: CC(C)(C)Cn1c(N)nc2ccc(-c3[nH]c(C(C)(C)C)nc3-c3ccc(F)cc3)nc21 [ralimetinib]
# Procedure, shortened: as §1
# [10] = compound: CC(C)(O)CC(=O)NCCn1ccc2ncnc(Nc3ccc(Oc4cccc(C(F)(F)F)c4)c(Cl)c3)c21
# Procedure, shortened: as §1
# [11] = compound: CC(C)C1=C2N=C(C=C(N2N=C1)NCC3=CC=CC=C3)NCCCCCCN
# Procedure, shortened: as §1
# [12] = compound: CC1=C(C(CC(=O)N1)C2=CC=C(C=C2)C(F)(F)F)C(=O)NC3=C(C=C4C(=C3)C=NN4)F
# Procedure, shortened: as §1
# [13] = compound: CC1=C(C2=C(C=C1)C(=O)C3=CC=CC=C3N2CCCN)C
# Procedure, shortened: as §1
# [14] = compound: CC1=C(C=C(C=C1)NC(=O)C2=CC(=CC=C2)C(C)(C)C#N)NC3=CC4=C(C=C3)N=CN(C4=O)C
# Procedure, shortened: as §1
# [15] = compound: CC1=C(C=C(C=C1)NC(=O)C2=CC(=CC=C2)N(C)C)NC(=O)C3=CC=C(C=C3)O
# Procedure, shortened: as §1
# [16] = compound: CC1=CC=C(C=C1)SC2=C3C=C(SC3=CN=C2)C(=O)N
# Procedure, shortened: as §1
# Sequence of UniProt Q9NQW6 (Q9NQW6 whole entry, looked up): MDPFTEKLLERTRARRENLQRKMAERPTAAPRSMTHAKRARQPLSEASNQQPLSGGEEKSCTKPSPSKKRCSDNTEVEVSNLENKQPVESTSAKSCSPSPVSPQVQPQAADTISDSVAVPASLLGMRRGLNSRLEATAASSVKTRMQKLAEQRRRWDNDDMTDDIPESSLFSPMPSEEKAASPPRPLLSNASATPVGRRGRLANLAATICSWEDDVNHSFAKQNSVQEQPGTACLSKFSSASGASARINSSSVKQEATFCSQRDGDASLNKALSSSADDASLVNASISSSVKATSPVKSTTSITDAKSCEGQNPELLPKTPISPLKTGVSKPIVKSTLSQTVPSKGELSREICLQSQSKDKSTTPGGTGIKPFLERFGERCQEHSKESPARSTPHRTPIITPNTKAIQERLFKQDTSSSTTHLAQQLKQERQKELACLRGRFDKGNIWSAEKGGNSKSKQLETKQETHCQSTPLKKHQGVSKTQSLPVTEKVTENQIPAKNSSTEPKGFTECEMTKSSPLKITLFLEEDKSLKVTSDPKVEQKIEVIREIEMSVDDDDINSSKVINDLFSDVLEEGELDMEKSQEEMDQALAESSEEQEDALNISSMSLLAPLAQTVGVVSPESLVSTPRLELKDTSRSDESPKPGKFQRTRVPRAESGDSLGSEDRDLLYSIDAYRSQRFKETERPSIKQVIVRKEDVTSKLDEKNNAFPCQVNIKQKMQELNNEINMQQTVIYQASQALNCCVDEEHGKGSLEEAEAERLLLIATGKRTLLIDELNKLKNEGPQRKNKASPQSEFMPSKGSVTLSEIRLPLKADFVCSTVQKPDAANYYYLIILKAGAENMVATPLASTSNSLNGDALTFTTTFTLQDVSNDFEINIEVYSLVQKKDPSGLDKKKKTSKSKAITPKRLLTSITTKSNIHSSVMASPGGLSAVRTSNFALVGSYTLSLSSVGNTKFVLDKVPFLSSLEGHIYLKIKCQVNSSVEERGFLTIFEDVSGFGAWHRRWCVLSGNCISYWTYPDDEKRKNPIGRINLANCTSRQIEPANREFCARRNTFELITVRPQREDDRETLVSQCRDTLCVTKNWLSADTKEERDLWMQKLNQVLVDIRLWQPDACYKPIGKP
# Sequence of UniProt P27695 (P27695 whole entry, looked up): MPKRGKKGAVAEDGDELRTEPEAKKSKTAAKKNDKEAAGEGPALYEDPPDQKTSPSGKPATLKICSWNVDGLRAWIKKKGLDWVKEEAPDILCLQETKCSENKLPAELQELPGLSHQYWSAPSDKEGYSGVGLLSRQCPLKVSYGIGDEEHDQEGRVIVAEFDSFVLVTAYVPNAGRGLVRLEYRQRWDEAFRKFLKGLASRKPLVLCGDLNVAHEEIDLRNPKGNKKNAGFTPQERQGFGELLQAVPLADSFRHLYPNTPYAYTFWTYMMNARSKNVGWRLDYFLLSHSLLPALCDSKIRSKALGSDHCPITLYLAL
# Sequence of UniProt P31749 (P31749 whole entry, looked up): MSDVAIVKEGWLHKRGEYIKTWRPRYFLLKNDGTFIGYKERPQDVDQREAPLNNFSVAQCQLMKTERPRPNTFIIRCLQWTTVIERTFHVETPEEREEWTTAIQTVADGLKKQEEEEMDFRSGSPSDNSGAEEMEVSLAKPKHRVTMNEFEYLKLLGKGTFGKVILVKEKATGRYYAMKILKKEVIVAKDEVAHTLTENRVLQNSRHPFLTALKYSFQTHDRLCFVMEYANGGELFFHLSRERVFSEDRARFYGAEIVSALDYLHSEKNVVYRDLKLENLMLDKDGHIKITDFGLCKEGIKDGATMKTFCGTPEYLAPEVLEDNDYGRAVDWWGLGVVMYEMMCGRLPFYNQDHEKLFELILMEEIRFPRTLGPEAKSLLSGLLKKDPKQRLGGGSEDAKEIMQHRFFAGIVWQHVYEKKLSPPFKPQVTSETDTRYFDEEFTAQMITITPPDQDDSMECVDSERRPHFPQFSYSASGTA
# Sequence of UniProt P33121 (P33121 whole entry, looked up): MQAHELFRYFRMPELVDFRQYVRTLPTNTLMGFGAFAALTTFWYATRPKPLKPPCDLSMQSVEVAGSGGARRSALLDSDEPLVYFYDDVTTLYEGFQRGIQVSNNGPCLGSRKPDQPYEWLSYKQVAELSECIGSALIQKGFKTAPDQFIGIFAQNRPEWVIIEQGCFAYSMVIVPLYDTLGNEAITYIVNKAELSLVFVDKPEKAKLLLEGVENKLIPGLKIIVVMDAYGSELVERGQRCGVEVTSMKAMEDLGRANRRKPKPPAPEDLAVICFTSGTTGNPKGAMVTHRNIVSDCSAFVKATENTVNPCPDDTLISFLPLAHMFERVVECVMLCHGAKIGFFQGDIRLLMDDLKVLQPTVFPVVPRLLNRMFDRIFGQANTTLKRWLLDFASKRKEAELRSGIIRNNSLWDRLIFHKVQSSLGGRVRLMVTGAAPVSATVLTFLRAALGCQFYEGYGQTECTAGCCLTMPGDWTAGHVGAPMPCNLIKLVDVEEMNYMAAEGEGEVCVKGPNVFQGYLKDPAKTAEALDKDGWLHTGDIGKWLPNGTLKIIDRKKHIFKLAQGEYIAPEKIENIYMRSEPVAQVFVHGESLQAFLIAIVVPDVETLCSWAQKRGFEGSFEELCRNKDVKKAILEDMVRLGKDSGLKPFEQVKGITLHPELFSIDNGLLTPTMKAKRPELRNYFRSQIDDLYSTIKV
# Sequence of UniProt O14617 (O14617 whole entry, looked up): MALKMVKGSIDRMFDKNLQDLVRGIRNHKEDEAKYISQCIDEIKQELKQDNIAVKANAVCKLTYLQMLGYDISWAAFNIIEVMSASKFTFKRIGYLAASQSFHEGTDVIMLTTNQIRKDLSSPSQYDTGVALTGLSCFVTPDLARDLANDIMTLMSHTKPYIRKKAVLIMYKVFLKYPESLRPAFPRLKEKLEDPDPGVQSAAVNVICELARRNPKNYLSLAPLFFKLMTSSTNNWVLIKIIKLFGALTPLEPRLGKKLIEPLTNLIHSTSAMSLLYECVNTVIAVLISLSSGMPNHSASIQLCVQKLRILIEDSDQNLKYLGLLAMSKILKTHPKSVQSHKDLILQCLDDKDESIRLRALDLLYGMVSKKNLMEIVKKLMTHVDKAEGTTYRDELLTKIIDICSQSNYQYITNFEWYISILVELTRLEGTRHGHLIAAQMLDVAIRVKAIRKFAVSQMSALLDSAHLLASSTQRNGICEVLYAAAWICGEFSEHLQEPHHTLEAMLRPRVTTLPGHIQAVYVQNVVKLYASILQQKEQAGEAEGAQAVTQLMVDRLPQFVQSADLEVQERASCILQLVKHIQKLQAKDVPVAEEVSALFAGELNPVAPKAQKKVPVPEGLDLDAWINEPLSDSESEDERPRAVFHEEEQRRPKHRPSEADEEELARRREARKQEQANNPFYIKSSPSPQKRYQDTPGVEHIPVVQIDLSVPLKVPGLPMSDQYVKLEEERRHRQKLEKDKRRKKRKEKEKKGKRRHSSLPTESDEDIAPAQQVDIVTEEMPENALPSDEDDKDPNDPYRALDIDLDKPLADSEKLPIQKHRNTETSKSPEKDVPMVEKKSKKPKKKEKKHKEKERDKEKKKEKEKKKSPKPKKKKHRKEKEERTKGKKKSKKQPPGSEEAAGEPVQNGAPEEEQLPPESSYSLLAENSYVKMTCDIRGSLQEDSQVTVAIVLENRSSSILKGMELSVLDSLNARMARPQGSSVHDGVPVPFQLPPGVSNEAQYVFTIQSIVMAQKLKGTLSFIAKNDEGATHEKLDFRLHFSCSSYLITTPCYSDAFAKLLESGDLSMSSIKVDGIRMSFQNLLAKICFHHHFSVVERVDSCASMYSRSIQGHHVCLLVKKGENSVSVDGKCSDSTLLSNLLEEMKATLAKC
# Sequence of UniProt Q9NXU5 (Q9NXU5 whole entry, looked up): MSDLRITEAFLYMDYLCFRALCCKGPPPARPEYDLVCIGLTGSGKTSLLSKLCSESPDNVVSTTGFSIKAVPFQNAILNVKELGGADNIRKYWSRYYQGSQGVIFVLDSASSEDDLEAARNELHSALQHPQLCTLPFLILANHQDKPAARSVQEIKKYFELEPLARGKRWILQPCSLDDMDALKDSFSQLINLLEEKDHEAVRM
# Sequence of UniProt Q8N6T3 (Q8N6T3 whole entry, looked up): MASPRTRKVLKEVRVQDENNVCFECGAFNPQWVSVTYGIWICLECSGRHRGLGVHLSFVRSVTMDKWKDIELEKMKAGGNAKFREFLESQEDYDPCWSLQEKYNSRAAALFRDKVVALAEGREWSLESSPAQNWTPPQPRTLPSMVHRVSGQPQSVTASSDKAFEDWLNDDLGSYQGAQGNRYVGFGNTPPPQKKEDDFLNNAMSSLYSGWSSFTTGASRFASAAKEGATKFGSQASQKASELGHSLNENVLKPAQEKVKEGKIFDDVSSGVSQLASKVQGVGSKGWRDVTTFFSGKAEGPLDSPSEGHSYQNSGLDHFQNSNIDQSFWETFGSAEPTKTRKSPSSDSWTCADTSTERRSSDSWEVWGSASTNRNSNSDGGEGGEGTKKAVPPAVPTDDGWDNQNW
# Sequence of UniProt P28288 (P28288 whole entry, looked up): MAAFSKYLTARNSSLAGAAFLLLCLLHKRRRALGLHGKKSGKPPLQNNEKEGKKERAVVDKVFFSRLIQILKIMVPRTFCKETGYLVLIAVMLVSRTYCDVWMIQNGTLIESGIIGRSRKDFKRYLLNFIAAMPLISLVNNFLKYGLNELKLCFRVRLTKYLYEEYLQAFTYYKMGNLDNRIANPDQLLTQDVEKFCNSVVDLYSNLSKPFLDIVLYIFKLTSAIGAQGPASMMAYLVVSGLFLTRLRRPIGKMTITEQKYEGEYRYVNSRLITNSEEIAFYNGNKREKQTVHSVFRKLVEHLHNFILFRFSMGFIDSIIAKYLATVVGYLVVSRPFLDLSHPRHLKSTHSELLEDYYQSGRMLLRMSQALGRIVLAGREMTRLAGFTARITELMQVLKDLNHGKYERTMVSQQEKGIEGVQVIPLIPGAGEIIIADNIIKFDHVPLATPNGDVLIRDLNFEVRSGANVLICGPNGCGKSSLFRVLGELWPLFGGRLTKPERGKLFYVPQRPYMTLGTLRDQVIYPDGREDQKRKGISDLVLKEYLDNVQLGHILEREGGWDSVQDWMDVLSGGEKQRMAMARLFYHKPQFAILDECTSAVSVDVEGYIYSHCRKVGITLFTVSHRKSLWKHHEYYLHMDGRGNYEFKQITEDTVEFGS
Target,log2 fold change (erlotinib),log2 fold change [1],log2 fold change [2],log2 fold change [3],log2 fold change [4],log2 fold change [5],log2 fold change [6],log2 fold change [7],log2 fold change [8],log2 fold change (IRAK-1-4 Inhibitor I),log2 fold change (ibrutinib),log2 fold change [9],log2 fold change (ralimetinib),log2 fold change [10],log2 fold change [11],log2 fold change [12],log2 fold change [13],log2 fold change [14],log2 fold change [15],log2 fold change [16]
ARL15 (UniProt Q9NXU5),-0.035,0.004,-0.009,0.011,0.079,-0.033,0.005,0.004,-0.031,0.038,-0.015,0.048,-0.012,-0.05,0.015,0.005,0.005,0.001,0.033,-0.005
ACIN1 (UniProt E7EQT4),0.001,-0.16,0,0.05,-0.027,-0.057,-0.009,0.008,-0.027,0.012,0.049,-0.033,0.123,-0.052,0.028,-0.017,-0.052,0.094,-0.03,-0.002
AP3D1 isoform 5 (UniProt O14617),-0.013,-0.004,-0.006,0.011,0.001,-0.007,-0.015,-0.015,-0.001,-0.003,0.033,-0.012,0.028,-0.012,-0.007,-0.014,-0.024,0.011,0.01,0.006
ACSL1 (UniProt P33121),0.02,-0.104,-0.153,0.086,0.051,0.025,-0.04,0.009,0.012,0.022,0.009,0.008,-0.004,-0.075,0.01,0.024,0.004,-0.01,0.026,-0.004
ANLN (UniProt Q9NQW6),-0.006,-0.142,0.007,-0.019,-0.072,0.01,-0.019,-0.045,-0.002,-0.017,0.025,-0.027,0.02,-0.001,-0.014,0.02,-0.01,0.026,0.029,-0.04
ABCD3 (UniProt P28288),-0.1,0.556 (active),0.217,-0.051,-0.055,-0.075,-0.031,-0.084,0.044,-0.003,-0.035,-0.083,-0.067,0.064,0.185,0.01,-0.096,-0.028,-0.073,-0.031
AKT1 (UniProt P31749),-0.008,0.042,-0.004,0.121,0.019,0.059,0.018,-0.034,0.03,-0.005,0.028,0.013,0.005,-0.023,0.009,0.003,-0.009,0,-0.006,0.019
ALDH1L2 (UniProt Q3SY69),0.005,0.025,0.011,0.037,-0.02,-0.004,-0.064,-0.018,0.024,-0.011,0.033,0.034,0.024,-0.038,0.006,0.029,-0.022,-0.028,-0.006,0.016
AKR1B1 (UniProt P15121),-0.044,-0.001,-0.006,0.012,-0.009,-0.047,-0.044,-0.043,-0.003,-0.021,0.023,-0.015,0.031,-0.029,-0.033,-0.013,0.091,-0.038,0.028,0.004
ADD1 isoform 3 (UniProt P35611),-0.027,0,0.033,0.011,-0.01,-0.004,0.011,-0.015,-0.014,-0.021,-0.006,-0.009,0,-0.01,-0.005,0.007,-0.038,0.005,-0.009,-0.019
APEX1 (UniProt P27695),0.026,0.011,-0.011,0.016,0,0.004,-0.072,0,0.003,-0.007,0.048,-0.001,-0.014,0.026,0.006,0.001,-0.02,-0.011,0.01,0.019
ACOX1 isoform 2 (UniProt Q15067),-0.01,-0.023,0.007,0.007,0.01,0.011,-0.017,-0.007,0.024,0.081,0.036,0.052,0.098,-0.044,-0.013,-0.016,-0.043,0.001,-0.026,-0.024
ACTG1 (UniProt I3L4N8),0.118,0.163,-0.016,0.029,-0.2,0.054,-0.207,-0.142,-0.143,-0.013,0.191,0.053,-0.019,0.065,-0.184,0.038,-0.677 (active),-0.181,-0.006,0.033
ARHGEF1 (UniProt M0QZR4),0.018,0.024,-0.023,0.002,0.027,0.001,-0.041,-0.004,-0.022,-0.031,-0.009,-0.001,0.009,-0.008,0.019,-0.015,0.007,0.002,0.015,0.005
ARFGAP1 (UniProt Q8N6T3),-0.028,-0.209,-0.025,0.005,0.029,-0.039,-0.025,-0.018,0.002,0.038,-0.118,0.06,-0.018,-0.203,0.019,0.408,0.136,-0.062,0.061,-0.045
ABHD12 isoform 2 (UniProt Q8N2K0),-0.027,-0.031,-0.062,0.074,0.037,-0.064,0,-0.03,0.048,0.014,-0.039,-0.03,0.043,-0.014,0.05,0.052,0.021,0.022,-0.05,0.033
